Several values for one entry are separate records, joined by “and”; a condition that tells them apart may be missing. Equal values may be shown once. Where a name gives a salt, the structure may show the parent alone.
What was measured:
Assay in all cases: cell viability relative to vehicle control; higher = less cytotoxic
Settings in all cases: 10 µM
[1] = system: K562
Outline: (§1)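 After removal of identity-inconsistent compounds, the Selleck bioactive, kinase and epigenetic probe libraries were screened on CRISPR-edited mutant clones and isogenic wild-type clones of four leukaemia lines. Plates were 384-well, each well holding 2000 cells in 50 µL medium and receiving a single 10 µM acoustically dispensed dose. CellTiter-Glo luminescence was read 48 h later, after the supernatant was taken off. Genedata Screener was used to express viability as percent of the on-plate vehicle control.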

[2] = system: MARIMO
Outline: as §1

[3] = system: MOLM14
Outline: as §1

[4] = system: OCI-AML2
Outline: as §1

Row | Structure (SMILES) | cell viability ([1]; SRSF2 genotype: SRSF2 P95H/wt) | cell viability ([1]; SRSF2 genotype: SRSF2 wt/wt) [%] | cell viability ([2]; SRSF2 genotype: SRSF2 P95H/wt) [%] | cell viability ([2]; SRSF2 genotype: SRSF2 wt/wt) [%] | cell viability ([3]; SRSF2 genotype: SRSF2 P95H/wt) [%] | cell viability ([3]; SRSF2 genotype: SRSF2 wt/wt) [%] | cell viability ([4]; SRSF2 genotype: P95H/wt) [%] | cell viability ([4]; SRSF2 genotype: wt/wt) [%]
1 | CCCN(CCC)CCc1cccc2c1CC(=O)N2 [Ropinirole HCl] | 98.9% and 97.5% | 95.9 | 103 | 100 | 103 | 102 | 100 | 89.4
2 | O=C(O)CCn1c2c(c3ccccc31)C[C@H](NS(=O)(=O)c1ccc(F)cc1)CC2 [Ramatroban] | 100% and 101% | 105 | 106 | 108 | 102 | 104 | 101 | 103
3 | NS(=O)(=O)c1ccc(NC(=O)Nc2ccc(F)cc2)cc1 | 99.9% and 107% | 107 | 115 | 113 | 110 | 108 | 99.6 | 95
4 | C[C@@H](c1nc(-c2ccc(C#N)cc2)cs1)[C@](O)(Cn1cncn1)c1cc(F)ccc1F [Isavuconazole] | 45.7% and 47.6% | 48.5 | 39.3 | 33 | 44.8 | 26 | 38.7 | 28
5 | CN1CCN(C(=O)c2ccc(-c3ccc4c(C=O)c(O)ccc4c3)s2)CC1 | 68.3% and 74.8% | 71.6 | 66.8 | 53.4 | 73.2 | 76.8 | 72.9 | 79.5
6 | Cc1ccc(/C=C2/C(=O)C3(C)CCC2C3(C)C)cc1 (stereo not drawn) [4-Methylbenzylidene camphor] | 105% and 97.8% | 96.1 | 90 | 108 | 95.5 | 104 | 89.4 | 99.7
7 | O=C(O)[C@H]1O[C@@H](Oc2cc3oc(-c4ccccc4)cc(=O)c3c(O)c2O)[C@H](O)[C@@H](O)[C@@H]1O [Baicalin] | 98.7% and 105% | 109 | 101 | 97.8 | 98.7 | 107 | 99.9 | 95.3
8 | Cc1cc(C)c(S(=O)(=O)n2cc(C)cc2C)c(C)c1 | 90.6% and 98.6% | 95.1 | 90.8 | 88.4 | 84.7 | 92.2 | 99.7 | 102
9 | COc1ccc(CCCOC(Cn2ccnc2)c2ccc(OC)cc2)cc1 (stereo not drawn) | 16.1% and 28.8% | 28.9 | 13.8 | 14.8 | 19.7 | 4.26 | 14.6 | 18.9
10 | COc1cc(O)c(CC=C(C)C)c2c1C(=O)CC(c1ccc(O)cc1)O2 (stereo not drawn) [Isoxanthohumol] | 83.1% and 81.6% | 78.3 | 94.3 | 82.2 | 94.7 | 97.7 | 93.7 | 93
11 | O=C(/C=C/c1ccc(O)cc1)c1ccc(O)cc1O [Isoliquiritigenin] | 86.2% and 94.8% | 84.4 | 83.3 | 98.4 | 53.5 | 74.7 | 89 | 98
12 | Cc1cc(C)c(CNC(=O)c2cc(-c3ccc(CN4CCOCC4)cc3)cc3c2cnn3C2CCCC2)c(=O)[nH]1 | 105% and 117% | 120 | 113 | 111 | 104 | 107 | 111 | 106
13 | C[C@@H]1CC[C@@]2(OC1)O[C@H]1C[C@H]3[C@@H]4CC=C5C[C@@H](O[C@@H]6O[C@H](CO)[C@@H](O)[C@H](O)[C@H]6O)CC[C@]5(C)[C@H]4CC[C@]3(C)[C@H]1[C@@H]2C [Trillin] | 87.5% and 97.2% | 94 | 76.7 | 78.7 | 84.5 | 93.2 | 88.3 | 98.5
14 | CCCCCCCCCCCCN1CCCCCC1=O [Laurocapram] | 82.4% and 87.5% | 93.1 | 80.5 | 86.3 | 80.8 | 90.8 | 70.4 | 73.7
15 | CCCCCCCCCC[C@H](C(=O)O)[C@]1(C(=O)O)CCC(=O)O1 [Spiculisporic Acid] | 107% and 103% | 103 | 104 | 107 | 98.8 | 110 | 95.5 | 103
16 | CC1(C)CC[C@]2(C(=O)O)CC[C@]3(CO)C(=CC[C@@H]4[C@@]5(C)C[C@H](O)[C@H](O[C@@H]6O[C@H](CO)[C@@H](O)[C@H](O)[C@H]6O)[C@@](C)(C(=O)O)[C@@H]5CC[C@]43C)[C@@H]2C1 [Tenuifolin] | 102% and 96.9% | 105 | 104 | 112 | 99.4 | 108 | 102 | 103
17 | CN1CCN(C2CCN(C(=O)Nc3cc(Oc4ccc(NC(=O)C5(C(=O)Nc6ccc(F)cc6)CC5)c(F)c4)ccn3)CC2)CC1 [Golvatinib (E7050)] | 5.46% and 7.13% | 10.1 | 61.6 | 58.9 | 4.27 | 8.67 | 7.56 | 18.6
18 | Cc1nc(C)c(C)nc1C [Tetramethylpyrazine] | 111% and 112% | 118 | 107 | 111 | 108 | 107 | 112 | 116
19 | O=C(NO)c1ccc(CC(=O)N(CCO)c2ccccc2)cc1 | 87.2% and 92.2% | 86.2 | 78.9 | 90.4 | 71.9 | 73.6 | 77.2 | 81.6
20 | Nc1nc(=O)[nH]c2c1ncn2[C@@H]1O[C@H](CO)[C@@H](O)[C@H]1O [Isoguanosine] | 101% and 98.5% | 98.7 | 94.7 | 97.7 | 93.3 | 96.8 | 106 | 91.8
21 | c1ccc2occc2c1 [2,3-Benzofuran] | 105% and 91% | 99.1 | 93.7 | 107 | 98.4 | 105 | 90.6 | 98.6

Row | Structure (SMILES) | cell viability ([1]; SRSF2 genotype: SRSF2 P95H/wt) | cell viability ([1]; SRSF2 genotype: SRSF2 wt/wt) [%] | cell viability ([2]; SRSF2 genotype: SRSF2 P95H/wt) [%] | cell viability ([2]; SRSF2 genotype: SRSF2 wt/wt) [%] | cell viability ([3]; SRSF2 genotype: SRSF2 P95H/wt) [%] | cell viability ([3]; SRSF2 genotype: SRSF2 wt/wt) [%] | cell viability ([4]; SRSF2 genotype: P95H/wt) [%] | cell viability ([4]; SRSF2 genotype: wt/wt) [%]
22 | Cc1nc(-c2cccnc2)sc1C(=O)Nc1ccccc1-c1cn2c(CN3CCOCC3)csc2n1 | 97.4% and 94.2% | 88.3 | 107 | 116 | 102 | 103 | 95.3 | 102
23 | COc1cccc2cc(-c3nc([C@H]4CC[C@H](C(=O)O)CC4)n4ncnc(N)c34)[nH]c12 | 36.1% and 37% | 32.9 | 51.5 | 47.1 | 29.4 | 24.9 | 26.5 | 27.5
24 | O=C(O)Cc1ccccc1Nc1c(Cl)cccc1Cl [Diclofenac Potassium] | 94.4% and 99.1% | 97.2 | 106 | 105 | 93.5 | 100 | 95.3 | 105
25 | CCNC(=O)CCC/C=C\C[C@@H]1[C@@H](/C=C/[C@@H](O)CCc2ccccc2)[C@H](O)C[C@@H]1O [Bimatoprost] | 99.5% and 99.1% | 96.8 | 95.4 | 98.3 | 98.4 | 98.3 | 105 | 98.8
26 | N#Cc1ccc2[nH]c(O)c(-c3ccc(CN4CCOCC4)cn3)c2c1 | 73.5% and 54.9% | 78.4 | 81.4 | 97.9 | 71.2 | 93.3 | 98.7 | 123
27 | CNC(=O)c1nn(C)c2c1C(C)(C)Cc1cnc(Nc3ccc(N4CCN(C)CC4)cc3)nc1-2 | 34% and 36.5% | 25.2 | 21.4 | 22.6 | 16 | 5.62 | 13.8 | 19.4
28 | CC(=O)NS(=O)(=O)c1ccc(N)cc1 [Sulfacetamide Sodium] | 96.5% and 94.7% | 101 | 96.3 | 101 | 101 | 101 | 108 | 96.6
29 | O=C(NCCCNc1nc(Nc2cccc(CN3CCOCC3)c2)ncc1C1CC1)C1CCC1 | 74.5% and 95.7% | 84.8 | 69.5 | 74.1 | 8.31 | 6.65 | 17.8 | 21.4
30 | CC(C)OC(=O)C1=CN(C(=O)c2ccc(F)c(F)c2)CC(C)(C)c2c1[nH]c1ccccc21 [Turofexorate Isopropyl (XL335)] | 100% and 97.7% | 103 | 96.7 | 102 | 97 | 98.5 | 92.7 | 96.7
31 | COc1cc(CCC(C)=O)ccc1O [Vanillylacetone] | 104% and 93.6% | 91.8 | 100 | 108 | 101 | 101 | 97.8 | 108
32 | CCCCCCCCCCCCCCCCCC(=O)O [Stearic acid] | 107% and 111% | 107 | 107 | 109 | 105 | 108 | 96.4 | 103
33 | CCCCCCCCC/C(=C\C1=C(C)C(=O)C(OC)=C(OC)C1=O)C(=O)O | 106% and 100% | 99.4 | 112 | 105 | 94.2 | 102 | 108 | 107
34 | C[C@]12CCC(=O)C=C1CC[C@@H]1[C@@H]2[C@@H](O)C[C@@]2(C)[C@H]1CC[C@]2(O)C(=O)CO [Hydrocortisone (Cortisol)] | 99.7% and 98.6% | 110 | 105 | 99 | 107 | 100 | 109 | 118
35 | CC[C@H]1OC(=O)[C@H](C)[C@@H](O[C@H]2C[C@@](C)(OC)[C@@H](O)[C@H](C)O2)[C@H](C)[C@@H](O[C@@H]2O[C@H](C)C[C@H](N(C)C)[C@H]2O)[C@](C)(O)C[C@@H](C)C(=O)[C@H](C)[C@@H](O)[C@]1(C)O [Erythromycin thiocyanate] | 97.3% and 94.2% | 94.6 | 82.7 | 91.9 | 87.9 | 89.1 | 87 | 90.1
36 | CO/N=C(/C(=O)N[C@@H]1C(=O)N2C(C(=O)OCOC(=O)C(C)(C)C)=C(C)CS[C@H]12)c1csc(N)n1 [Cefetamet pivoxil hydrochloride] | 95.8% and 97% | 102 | 95 | 104 | 92.5 | 103 | 107 | 98.1
37 | CC(=O)c1cc([N+](=O)[O-])c(Sc2ccc(F)cc2F)s1 | 69% and 79.6% | 71 | 57.1 | 54.2 | 13.7 | 12.3 | 76.6 | 35.3
38 | CC(=C(CCOC(=O)C(C)C)SSC(CCOC(=O)C(C)C)=C(C)N(C=O)Cc1cnc(C)nc1N)N(C=O)Cc1cnc(C)nc1N (stereo in doubt) [Sulbutiamine] | 99% and 93.5% | 93.6 | 84.7 | 95.4 | 84.2 | 90.8 | 84.7 | 93.6
39 | CC(C)(OCc1nn(Cc2ccccc2)c2ccccc12)C(=O)O [Bindarit] | 102% and 106% | 112 | 108 | 103 | 101 | 106 | 118 | 107
40 | CCCCOc1ccc(CC(=O)NO)cc1 [Bufexamac] | 95% and 94.9% | 98.8 | 91.6 | 88.7 | 85.7 | 93.1 | 98.1 | 91.8
41 | COc1ccc(-c2nc(N3CCOCC3)c3sc(CN(C)c4ncc(C(=O)NO)cn4)cc3n2)cn1 | 1.16% and 7.95% | 2.68 | 1.32 | 2.78 | 0.39 | 0.45 | 0.79 | 1.17

Reference: the supplement of paper PMC10981050
